{"source": "PubChem BioAssay (EPA / NIEHS)", "note": "Some compounds were tested as several samples or in several runs, with calls that do not always agree. Active and inactive are the calls of the source. How the source made its calls: active means hit-call score of the fitted dose curve at least 0.9, where 1 is the maximum; inactive means score below 0.9.", "data": [{"test": "BSK_3C_SRB: Viability Assessment in the BioMAP Diversity Plus: 3C Assay (AID 2283023);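 further: fitted both ways against DMSO so a hit may be signal rise or drop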", "conditions": "primary human endothelial cells (HUVEC)", "protocol": "BSK_3C is a cell-based, multiplexed-readout assay that uses umbilical vein endothelium, a human vascular primary cell, with measurements taken at 24 hours after chemical dosing in a 96-well plate.BSK_3C_SRB is an assay component measured in the BSK_3C assay. It measures 0.1% sulforhodamine related to cell death using Sulforhodamine staining technology.Data from the assay component BSK_3C_SRB was analyzed into 1 assay endpoint. This assay endpoint, BSK_3C_SRB, was analyzed with bidirectional fitting relative to DMSO as the negative control and baseline of activity. Using a type of viability reporter, gain or loss-of-signal activity can be used to understand changes in the signaling. Furthermore, this assay endpoint can be referred to as a primary readout, because this assay has produced multiple assay endpoints where this one serves a signaling function. To generalize the intended target to other relatable targets, this assay endpoint is annotated to the cell morphology intended target family, where the subfamily is cell conformation.\nThe levels of cell surface (or secreted, indicated by the prefix \"s\") biomarker endpoints were measured by ELISA. Overt cytotoxicity to cells in confluent adherent cultures (all systems other than the BT system) was assessed by measuring total protein levels using sulforhodamine B (SRB) staining in parallel cultures at the time of biomarker measurements, indicated as SRB endpoints. For proliferation assays for adherent cell types, individual cell types are cultured at sub-confluence and relative cell numbers quantified by SRB staining at time points optimized for each system (48 h: 3C and CASM3C systems; 72 h: BT and HDF3CGF systems; 96 h: SAg system). SRB was performed by staining cells with 0.1% SRB after fixation with 10% TCA and reading wells at 560 nm.Viability and proliferation of PBMC (T cells) was quantified by Alamar Blue reduction for the SAg and BT systems. For PBMC viability (referred to as PBMC Cytotoxicity within the assay endpoint names), cells were plated (75,000/well in a 96-well plate) and then chemical samples added for 1 h before addition of activators, SEB and TSST-1 (20 ng/mL final concentration each). Cells were incubated for 90 h. Then, Alamar Blue (20 uL/well) (Invitrogen, Cat DAL1100) was added for 6 h, and the plates were read with a fluorescence microplate reader at 546/580 nm (excitation/emission). For PBMC proliferation, cells were plated and activated as above but incubated for only 16 h prior to addition of Alamar Blue. Plates were read after 6 h.", "values": [{"molecule": "NCC(F)(F)C(F)(F)C(F)(F)C(F)(F)C(F)(F)C(F)(F)C(F)(F)F", "outcome": "inactive"}, {"molecule": "OCCC(F)(F)C(F)(F)C(F)(F)C(F)(F)C(F)(F)C(F)(F)F", "AC50": "57.7 µM (active)", "outcome": "inactive"}, {"molecule": "Oc1cccc(O)c1", "outcome": "inactive"}, {"molecule": "CCC(C)(C)C1CCC(O)CC1", "note": "(stereo not given)", "outcome": "inactive"}, {"molecule": "CC(C)(C)c1cccc(C(C)(C)C)c1O", "outcome": "inactive"}, {"molecule": "O=C(OCCOCCOC(=O)c1ccccc1)c1ccccc1", "outcome": "inactive"}, {"molecule": "CC#C[C@]1(O)CC[C@H]2[C@@H]3CCC4=CC(=O)CCC4=C3[C@@H](c3ccc(N(C)C)cc3)C[C@@]21C", "AC50": "30.5 µM (active)"}, {"molecule": "CCCCCCCCCCCCCC[N+](C)(C)C", "AC50": "1.38 µM (active)"}, {"molecule": "COCC(C)O", "note": "(stereo not given)", "outcome": "inactive"}, {"molecule": "OC1CCC(C2CCCCC2)CC1", "note": "(stereo not given)", "outcome": "inactive"}, {"molecule": "Cc1oc(-c2ccccc2)nc1CCOc1ccc(C[C@H](Nc2ccccc2C(=O)c2ccccc2)C(=O)O)cc1", "AC50": "14.9 µM (active)"}, {"molecule": "CCc1nn(C2CCCCC2)c2cc(C3(C#N)CCC(C(=O)O)CC3)ccc12", "note": "(stereo not given)", "AC50": "5.08 µM (active)"}, {"molecule": "CC(C)(C)c1cc(C(C)(C)C)c(O)c(C(C)(C)C)c1", "outcome": "inactive"}, {"molecule": "Oc1cc2ccccc2c2ccccc12", "AC50": "15.4 µM (active)"}, {"molecule": "CCCCC(CC)COC(=O)CCCCC(=O)OCc1ccccc1", "note": "(stereo not given)", "outcome": "inactive"}, {"molecule": "CCc1ccc(CCOc2ccc(CC3SC(=O)NC3=O)cc2)nc1", "note": "(stereo not given)", "outcome": "inactive"}, {"molecule": "c1ccc2c(c1)ccc1ccccc12", "outcome": "inactive"}, {"molecule": "CCOC(=O)CC(O)(CC(=O)OCC)C(=O)OCC", "outcome": "inactive"}, {"molecule": "CCCCCCCCC(=O)O", "outcome": "inactive"}, {"molecule": "O=[N+]([O-])c1ccc(O)cc1", "outcome": "inactive"}, {"molecule": "CC1=C(/C=C/C(C)=C/C=C/C(C)=C/C(=O)O)C(C)(C)CCC1", "outcome": "inactive"}, {"molecule": "N#C[C@@H]1CC(F)(F)CN1C(=O)CNC1CC2CCC(C1)N2c1ncccn1", "note": "(stereo not given in full)", "AC50": "8.06 µM (active)"}, {"molecule": "COCC(C)OCC(C)O", "note": "(stereo not given)", "outcome": "inactive"}, {"molecule": "CC[C@H](c1ccc(O)cc1)[C@@H](CC)c1ccc(O)cc1", "AC50": "27.9 µM (active)"}, {"molecule": "CCCCCCCCCCCCN1CCCC1=O", "AC50": "33.6 µM (active)"}, {"molecule": "C[C@@H]1C[C@H]2[C@@H]3CCC4=CC(=O)C=C[C@]4(C)[C@@]3(F)[C@@H](O)C[C@]2(C)[C@@]1(O)C(=O)COP(=O)(O)O", "outcome": "inactive"}, {"molecule": "O=c1c(-c2ccc(O)cc2)coc2cc(O)ccc12", "outcome": "inactive"}, {"molecule": "COC(=O)CCCCC(=O)OC", "outcome": "inactive"}, {"molecule": "CN(C)C=O", "outcome": "inactive"}, {"molecule": "CCCCOCCO", "outcome": "inactive"}, {"molecule": "CCCCCCC(=O)O", "outcome": "inactive"}, {"molecule": "CCN(CC)CCNc1ccc(CNC=O)c2sc3ccc(OC)cc3c(=O)c12", "AC50": "17.7 µM (active)"}, {"molecule": "OC1CCCCC1", "outcome": "inactive"}, {"molecule": "CC(O)CO", "note": "(stereo not given)", "outcome": "inactive"}, {"molecule": "Cc1cc(CCN2CCN(c3nsc4ccccc34)CC2)cc2c1NC(=O)CC2(C)C", "AC50": "26.5 µM (active)"}, {"molecule": "CCCCCCCCCCCCc1ccccc1S(=O)(=O)O", "outcome": "inactive"}, {"molecule": "CC(C)(C)CC(C)(C)c1ccc(O)c(-n2nc3ccccc3n2)c1", "outcome": "inactive"}, {"molecule": "C=C(C)C(=O)OCCC(F)(F)C(F)(F)C(F)(F)C(F)(F)C(F)(F)C(F)(F)F", "outcome": "inactive"}, {"molecule": "Cc1cc(C)c(O)c(C)c1", "outcome": "inactive"}]}]}
